Bioassay records: PubChem BioAssay, National Center for Advancing Translational Sciences (NCATS)
VACV mCherry inh – qHTS for Stage-Specific Inhibitors of Vaccinia Orthopoxvirus: mCherry Reporter Primary qHTS; Vaccinia virus mCherry reporter infection, fluorescence; Potency, µM (top dose mostly 36.5 µM), without a hit: top-dose activity change, negative = inhibition, most hits filed as inhibitors; hit rate 0.63% among 310,000; AID 720579, 2013; calls by dose curve; tested in A549 cells; further: potency means the concentration at half of the fitted maximal effect; nearly all actives have a fitted effect of over 35% in size
FMDV inh – High Throughput Screening for Foot and Mouth Disease Virus Antivirals. FMDV antiviral cell-based qHTS. Potency, µM (highest dose often 57.9 µM), inactives show top-dose activity change, negative = inhibition, usual class: inhibitors. hit rate 1.2% among 410,000; calls by dose curve; tested in HEK293T cells; further: read-out not given here; potency means the concentration at half of the fitted maximal effect; nearly all actives have a fitted effect of over 45% in size
VACV Venus inh – qHTS for Stage-Specific Inhibitors of Vaccinia Orthopoxvirus: Venus Reporter Primary qHTS | Vaccinia virus Venus reporter expression, fluorescence | AID 720580, 2013 | hit rate 0.46% among 330,000 | Potency, µM (highest dose often 36.5 µM), for the others: at the top dose activity change, negative = inhibition, actives largely listed as inhibitors; calls by dose curve; tested in A549 cells; further: potency means the concentration at half of the fitted maximal effect; nearly all actives have a fitted effect of over 30% in size
LASV entry inh – qHTS for Inhibitors of binding or entry into cells for Lassa Virus; Lassa virus pseudotype entry inhibition, cell reporter; Potency, µM (doses to about 37.9 µM), without a hit: at the highest dose activity change, negative = inhibition, usual class: inhibitors; hit rate 1.2% among 300,000; AID 540256, 2011; calls by dose curve; tested in HEK293 cells; further: potency means the concentration at half of the fitted maximal effect; nearly all actives have a fitted effect of over 50% in size
HCMV inh – qHTS Assay for inhibitors of the human cytomegalovirus (HCMV); HFF cells, HCMV-luciferase reporter, 72 h; active compounds read low; activity change, negative = inhibition, % at 57.5 µM; hit rate 4.5% among 410,000; in the data active means activity change below about -60%; inconclusive means no clear call, values can overlap the other calls; inactive means above about -39%
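Cell-based, HFFs, 1000 cells/well, 16 h 37C; cpds in DMSO + HCMV-luc, MOI 1 PFU/cell; 72 h 37C; OneGlo luminescence after 5 min RT; norm. to buffer vs Salinomycin 10uM.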
MARV entry inh – qHTS for inhibitors of binding or entry into cells for Marburg Virus | AID 540276, 2011 | hit rate 1.8% among 300,000 | Marburg virus pseudotyped entry inhibition, cell reporter | Potency, µM (titrated, usually from 37.8 µM), inactives show at the top dose activity change, negative = inhibition, actives largely listed as inhibitors; calls by dose curve; tested in HEK293 cells; further: potency means the concentration at half of the fitted maximal effect
* = called active by the depositor; i = inactive; ? = inconclusive; . = not tested or not shown; ! = not active in a repeat; [ ] = remark or other dose. Hits are enriched below; roughly 6.5% of the tested compounds scored in any of these assays. On the % scale 0 is the no-effect control and ±100 the full control effect.

SMILES	VACV mCherry inh	FMDV inh	VACV Venus inh	LASV entry inh	HCMV inh	MARV entry inh
Cc1cc(=O)c2c(O)c3c(O)cc(O)c4c5c(O)cc(O)c6c(O)c7c(=O)cc(C)c8c1c2c(c34)c(c65)c78	7%	-4%	-1%	.	.	.
COc1cccc(Cn2c(SCC(=O)N3CCN(c4ccc(F)cc4)CC3)nc3ccccc32)c1	-29%	-27%	?	.	-15	6%[46.1 µM]
COc1ccc(/C=N\NC(=O)c2cccc(F)c2)cc1COc1ccccc1	-9%	0%	-37%	-16%	-86*	?
CCCCNC(=O)c1ccccc1C(=O)NCCCC	.	-12%	.	1%	6	-13%
Cc1nc(N/N=C\c2ccc3c(c2)OCO3)sc1C	16µM*	23%	?	6%[46.1 µM]	98	21%[46.1 µM]
Cn1cc(/C=C/c2cc[n+](C)cc2)c2cc(F)ccc21	-17%	?	-16%	?	.	?
COC(=O)Nc1nc2ccc(-c3n[nH]c(=O)c4ccccc34)cc2[nH]1	-3%	-4%	-14%	?	30	-9%
O=S(=O)(c1ccc(Cl)cc1)N1CCN(c2ccccn2)CC1	i	0%	-15%	-9%	22	7%
COC(=O)CC1C(=O)NCCN1C(=S)Nc1cc(C)cc(C)c1 (stereo not drawn)	i	-20%	-7%	0%	-33	-6%
CC1CCc2nc(NC(=O)Cc3cccs3)sc2C1 (stereo not drawn)	.	21%	-26%	-20%	27	0%
Cc1ccccc1/C=C/c1cccc[n+]1C	.	-7%	.	.	?	.
O=C1NN(c2ccccc2)C(=O)C1=Cc1ccccc1O	i	29%	-10%	.	-16	.
COc1cccc(-n2c(SCC(=O)Nc3cccc(C)c3)nc3c([nH]c4ccccc43)c2=O)c1	-9%	0%	-13%	-22%[46.1 µM]	15	.
COc1ccccc1N1CCN(C(=O)CCCn2c(=S)[nH]c3ccccc3c2=O)CC1	?	25µM*	?	.	-15	.
COc1cc(/C=C2/SC(=S)N(CCC(=O)N3CCN(C)CC3)C2=O)cc(OC)c1OC	10µM*	0%	?	.	?	.
C=CCC1(CC=C)CCCN1C(=O)c1cc(COc2cccc(C(F)(F)F)c2)on1	-1%	-24%	-14%	?	.	10µM*
CC(=O)c1ccc[n+](CC(=O)c2ccc(F)cc2)c1	i	.	-10%	.	.	.
Cc1cc[n+](C(C)C(=O)c2ccc(-c3ccccc3)cc2)cc1 (stereo not drawn)	-30%	?	-17%	10µM*	-102*	?
O=C(Nc1cccc(S(=O)(=O)NC2=NCCCCC2)c1)c1ccc(Cl)cc1	-15%	?	-24%	?	-68*	?
O=C(Nc1ccccc1)N1CCc2c([nH]c3ccccc23)C1C(F)(F)F (stereo not drawn)	?	-11%	?	?	6	?
FC(F)(F)c1ccc(/C=N/n2c(COc3ccccc3)n[nH]c2=S)cc1	-9%	-15%	-22%	?	-66*	7%[46.1 µM]
O=c1c2cccnc2[nH]c(=S)n1CCCN1CCN(c2ccccc2F)CC1	i	0%	-9%	?	-30	-28%
CCN(CC)c1ccc(/C=N/NC(=O)CNC(=O)C2COc3ccccc3O2)c(O)c1 (stereo not drawn)	2.8µM*	-7%	?	11µM*	-97*	4.5µM*
OC[C@@H]1CN(Cc2ccco2)C[C@H](n2cnc3c(NCc4ccc(F)cc4)ncnc32)O1	i	4%	-3%	.	-69*	.
COc1ccc2[nH]c(=O)c(CN(Cc3cccs3)S(=O)(=O)c3cccc4nsnc34)cc2c1	.	-18%	.	?	?	16µM*!
SMILES	VACV mCherry inh	FMDV inh	VACV Venus inh	LASV entry inh	HCMV inh	MARV entry inh
NC(=O)NC(=O)C(c1ccccc1)N1CCN(S(=O)(=O)Cc2ccccc2)CC1 (stereo not drawn)	-2%	-1%	-5%	-2%	-88*	0%
CC(C)CNC(=O)C(=O)Nc1ccc2c(c1)N(S(=O)(=O)c1cccs1)CCC2	-15%	3%	-28%	?	-29	3.2µM*
COc1ccc(Nc2nnc(-c3ccc(C)c(S(N)(=O)=O)c3)c3ccccc23)cc1	-23%	90%	-8%	-8%[46.1 µM]	?	.
Cc1ccc(S(=O)(=O)/N=C(\CN2CCOCC2)N2CCCC2)cc1	-16%	.	-11%	17%	28	0%
CN(c1ccccc1)S(=O)(=O)c1cccc(NC(=O)CCNC(=O)c2ccc(Cl)cc2)c1	-18%	32µM*	?	?	77	-31%
Cc1cccc(CC2S/C(=N/c3ccccn3)NC2=O)c1 (stereo not drawn)	.	-4%	-18%	?	-65*	7%
Cc1noc(C)c1COc1ccccc1C(=O)N1CCN(S(=O)(=O)c2ccccc2C(F)(F)F)CC1	i	-11%	-11%	-11%	-18	-4%
CC(=C/c1ccccc1)/C=N/n1c(-c2ccncc2)n[nH]c1=S	-4%	-5%	-14%	3%[46.1 µM]	?	-18%[46.1 µM]
C/C(CC(=O)Nc1ccc(Cl)cc1C(F)(F)F)=N\NC(=O)c1ccccn1	-23%	6%	-14%	-18%[46.1 µM]	-6	?
CCOc1ccccc1Oc1cn[nH]c1-c1ccc(O)cc1O	?	?	-19%	?	-78*	?
CN(C)c1ccc(N=Nc2ccccc2C(=O)OCC(=O)NCC2CCCCC2)cc1	-10%	-12%	-29%	-12%	-61*	?
Cc1ccc(CNC(=O)COc2ccc(C(=O)c3ccc(F)cc3)cc2)cc1	?	-22%	-23%	?	-75*	-21%
Cc1ccc(C)c(N2CCN(C(=O)c3ccc(CSc4nc5ccncc5[nH]4)cc3)CC2)c1	-15%	18µM*	-20%	?	?	?
Cn1nnnc1Sc1ncnc2scc(-c3ccc4c(c3)OCO4)c12	.	0%	.	.	-86*	.
CC(C)C1C(=O)N(Cc2cn(CC3CCCCC3)nn2)CCS(=O)(=O)N1Cc1ccc(-c2ccc(Cl)nc2)cc1 (stereo not drawn)	-28%	-24%	-26%	.	11	?
COCC(=O)N1[C@H](CO)[C@@H]2c3ccccc3N(C(=O)c3ccccc3F)C[C@@H]21	.	.	.	.	-12	.
CC(=O)c1ccc(-c2cc(F)cc3c2OC(CNC(=O)C(C)N2CCOCC2)C3)s1 (stereo not drawn)	-4%	-15%	-11%	.	.	.
CCN(CC)S(=O)(=O)c1cccc(NC(=O)c2ccc(-n3nc(C)cc3C)cc2)c1	?	20µM*	?	?	-83*	16µM*
